According to ChEMBL document CHEMBL3988442, “University of Dundee, Small-Polar-MMV Screening Library” (2021):
Screen size: about 69,000 compounds; about 950 (1.4%) showed an effect of 50% or more. The sample as a whole holds a higher share of strong results than the screen did.

system: Mycobacterium tuberculosis; assay: Cornell M. t heat shock assay; assay type: functional, organism-based; set-up: dose or concentration left out as unconfirmed; further: in the data most compounds retested in dose-response had high values

Compound	Percent Effect [%]
CCCC(O)CN1CCC(=O)N(CCOC)Cc2ccccc21 (configuration not stated)	30.93
Cc1cnn(CC2CCCN2CC(=O)Nc2cc(C)on2)c1 (configuration not stated)	-31.38
COc1ccc(F)c(CN2CCC(c3cc(O)nc(C)n3)C2)c1.O=C(O)CC(O)(CC(=O)O)C(=O)O (configuration not stated)	-13.93
Cc1nc(Nc2ccccn2)cc(C2CCCN2Cc2ncc[nH]2)n1 (configuration not stated)	21.63
CS(=O)(=O)N[C@H]1CN(C(=O)c2cscn2)[C@@H]2CCCO[C@H]12	-7.446
Cc1ccc(S(=O)(=O)Nc2ccc(N3CCSCC3)c(C(=O)O)c2)s1	-1.51
O=C(O)C(F)(F)F.O=C(O)C(F)(F)F.O=C(O)C(F)(F)F.c1cnc(NC[C@H]2OC[C@@H]3CCN(Cc4nccs4)C[C@@H]32)nc1	-22.37
CCOC(=O)N1CC(=O)N(Cc2cccc(OC)c2OC)CC(O)C1 (configuration not stated)	45.58
COCCCNC(=O)c1cn(C(C)(C)C)c2ncccc12	50.28
NCCc1nc(N(Cc2nccs2)C2CC2)c2ccccc2n1	-17.4
CCNC(=O)Cc1ccc(NC(=O)NC(CC)c2ccncc2)cc1 (configuration not stated)	-2.186
COC(=O)Cn1c(=O)nc2n1C(=O)N(c1ccc(Br)cc1)C2	18.41
C[C@H]1CN2C[C@H](O)CC2CN1Cc1ccc2nccnc2c1.Cl (some centres not stated)	2.113
CCc1nc(C)cc(N2CCN(C(=O)[C@@H]3C[C@@H]4C=C[C@H]3C4)CC2)n1	-1.962
CCc1noc(CNc2nc(-c3cccnc3)nc3c2CCNCC3)n1	-6.144
CC(=O)N1CCC(c2nccnc2Nc2ncc(C)s2)CC1	55.53
CCc1nnc(CN(C)c2nc(C(C)C)nc3c2cnn3C)o1	106.1
NC(=O)NC(=O)CN1CCN(CC2CC2)c2ccccc21	61.15
Cc1nc(N2CCCC2)nc2c1CCN(Cc1nccn1C)CC2.O=C(O)C(F)(F)F	-10.58
O=C(NCCc1c[nH]c2ccccc12)C1(n2cnnn2)CCCCC1	102.3
CN1CCOCC2(CCCN(C(=O)c3ccc(-n4cccc4)cc3)C2)C1.O=C(O)C(F)(F)F (configuration not stated)	-38
CC1CCCN(c2ncc(-c3ccccc3F)c(-c3nccn3C)n2)C1 (configuration not stated)	84.22
O=C(CCc1cncc(F)c1)NS(=O)(=O)c1ccc(F)cc1F	21.56

Compound	Percent Effect [%]
Cc1cnc(N2CCc3c(CNc4ccnc(C)n4)cncc3C2)nc1.Cl	12.07
Cc1cccc(C)c1CCNC(=O)N1CCCC2(C1)OCCO2	5.49
O=C(Nc1nccs1)c1csc(NC2CCCC2)n1	106.3
Cc1cn2c(n1)C(CNCc1ccc(C)s1)CCC2 (configuration not stated)	-22.18
Cl.Cl.c1cncc(OC[C@@H]2CCC[C@@]23CNCCO3)c1	-0.8406
Cc1cc(C)n(CC2CCCCN2CC(=O)Nc2nncs2)n1 (configuration not stated)	69.77
Cc1nc2[nH]cnc(NCCN3CCOCC3)c-2n1	-1.565
CCc1nc(CN2CCCC(N(C)CCc3cccs3)C2)no1 (configuration not stated)	22.05
CN1CCOCC2(CCCN(C(=O)c3cnccn3)C2)C1.O=C(O)C(F)(F)F (configuration not stated)	-11.83
Cn1cc(CN2CC[C@H]3O[C@H](C(=O)Nc4cnccn4)CC[C@H]32)cn1.O=C(O)C(F)(F)F	-14.77
CCn1cncc1CN1CCN(CC2(c3ccc(C)cc3)CC2)CC1.Cl	-24.04
COCCN1CCN(CCS(C)(=O)=O)CC1C (configuration not stated)	-13.47
CC(C)(C)n1cc(C(=O)NCCCn2ccnc2)c2cccnc21	-4.729
Cc1cccc(CN2CCCC3(CCN(C4CCSCC4)C3)C2=O)c1 (configuration not stated)	68.24
CCc1cc(NCCNC(=O)c2cccnc2)n2nc(C)c(C)c2n1	-20.84
CCCc1nc(N2CCN(CC)CC2)c2c(n1)c(C)nn2CC	-31.53
Cc1cnc(Nc2nccnc2C2CCN(C)CC2)s1	16.42
Cc1ccsc1C(=O)N1CC[C@@H](N(C)C)[C@@H]1Cc1cnn(C)c1.O=C(O)C(F)(F)F	-5.648
CC(C)CN1CCN(C)C2(CCN(Cc3ccsc3)CC2)C1=O.O=C(O)C(F)(F)F.O=C(O)C(F)(F)F	-18.88
Cn1ccnc1CN1CCC2(CC1)COC2.O=C(O)C(F)(F)F	6.701
CCc1ccc2c(C3CN(CC4CCC4)C3)ncn2c1.O=C(O)C(F)(F)F	59.23
CC(C)Cc1cc(NC(=O)c2ccccc2)n(C)n1	19.61
CC1CCCCN1c1nc2c(c(=O)[nH]1)CCN(Cc1ccccn1)C2 (configuration not stated)	-29.02

Compound	Percent Effect [%]
Cl.Cn1nc(C2CCCN(Cc3cccs3)C2)c2nccnc21 (configuration not stated)	1.565
Cc1ccc2c(c1)C(NCc1nccn1Cc1ccccc1)CCCO2 (configuration not stated)	102
Cn1cc(CNC2CCCOc3c2ccc2ccccc32)cn1 (configuration not stated)	11.28
Cn1ccnc1CN1CCCCC1c1nc(-c2ccccc2)no1 (configuration not stated)	51.73
CCC(C)[C@H](N)c1nnc(SCC(=O)Nc2ccc(Br)cc2)o1.Cl (some centres not stated)	-9.343
Cc1ccc2c(n1)N(Cc1cccnc1)CCN(C(=O)C1CC1)C2.O=C(O)C(F)(F)F.O=C(O)C(F)(F)F	-27.88
Cc1nc(CN2CCCC2Cn2cccn2)nc2ccccc12 (configuration not stated)	33.45
CNC(=O)CN1CCOCC2(CN(CCC(F)(F)F)CCO2)C1.O=C(O)C(F)(F)F.O=C(O)C(F)(F)F (configuration not stated)	-25.1
N#Cc1ccc(N2CCC3(CC2)CC(N2CCOCC2)CO3)cc1.O=C(O)C(F)(F)F (configuration not stated)	25.96
CC1CN(Cc2nccn2C)CCN1c1ccc2nncn2n1 (configuration not stated)	-15.38
COCCNC(=O)CCc1c(C)nn(-c2nc(C)c(C)c(=O)[nH]2)c1C	37.18
CCN(CC)C(=O)Cn1ccc2cc(NC(=O)NC3CC3)ccc21	61.18
Clc1ccc(Cc2nc(CNCCn3cccn3)cs2)cc1	102.1
Cn1c(CCC(=O)N2CCCC3(CC2)CNC(=O)O3)nc2cccnc21 (configuration not stated)	-15.92
Cc1ccccc1C1CCCN1Cc1nc2c(cnn2C)c(=O)[nH]1 (configuration not stated)	-11.52
Cl.NC(=O)COc1ccc(CNCc2ccc(F)cc2)cc1	-18.87
Cc1cc2nc(C(C)C)cc(NCCc3ccncc3)n2n1	5.483
Cc1csc(N(C)C(=O)C(c2c(F)cccc2Cl)N(C)C)n1 (configuration not stated)	16.08
Cc1ccc(C(=O)Nc2nc(C)no2)cc1	75.29
CCCC(O)CN1CCC(=O)N(CC)Cc2cc3c(cc21)OCO3 (configuration not stated)	53.46
CC(C)NC(=O)c1ccc2c(c1)C1(CCN(C(C)C)CC1)C(=O)N2.O=C(O)C(F)(F)F	-33.29
COc1ccc(CN2CCN(c3ncc(Cl)cn3)CC2)cc1	-15.93
Cc1nc2ccccc2nc1CN1CCCCC1Cn1cncn1 (configuration not stated)	12.5

Compound	Percent Effect [%]
CS(=O)(=O)NC[C@@H]1OC[C@H]2CN(Cc3ccsc3)CC[C@H]21.O=C(O)C(F)(F)F	-25.96
Cn1cc(C2CC(=O)NC23CCN(Cc2ccncc2)CC3)cn1.O=C(O)C(F)(F)F.O=C(O)C(F)(F)F (configuration not stated)	-12.84
Cc1nc2c(C)cccc2cc1C(=O)N1CCC2(CC1)NCCNC2=O	-15.56
CCc1ncnc2c1CCN(Cc1ccc3c(c1)OCO3)CC2.O=C(O)C(F)(F)F	-11.62
CCc1cnc(N2Cc3cnc(C(C)(C)C)nc3C2)nc1	15.36
CC(C)NC(=O)N1CCc2ncnc(-c3ccncc3)c2CC1.O=C(O)C(F)(F)F	36.54
CCc1cc(=O)[nH]c(SCc2ccccn2)n1	70.99
O=C(c1cscn1)N1CC[C@H]2C[C@H](c3nnc(C4CC4)o3)O[C@@H]2C1	27.2
CN(C)C(=O)CC1CC2(CCN(CC3CC3)CC2)c2cc(F)ccc21.O=C(O)C(F)(F)F (configuration not stated)	-15.82
CNC(=O)c1ccc2c(c1)C1(CCN(CCOC)CC1)C(=O)N2.O=C(O)C(F)(F)F	-17.93
CN(Cc1cccnc1)C1CC2(CCN(Cc3cccnc3)CC2)C1.O=C(O)C(F)(F)F.O=C(O)C(F)(F)F.O=C(O)C(F)(F)F	-1.954
Cl.Clc1ccc(-c2ccc(C3CNCCO3)nc2)cc1 (configuration not stated)	2.375
Cc1noc(NC(=O)c2ccc(C)c(F)c2)n1	105.5
O=C(O)C(F)(F)F.O=C(c1ccnnc1)N1C[C@H]2CCC[C@@]2(COCc2ccccn2)C1	-25.48
Cc1noc(C)c1CN(C)C(C)c1cccs1 (configuration not stated)	7.19
O=C(O)C(F)(F)F.O=C(O)C(F)(F)F.O=C1[C@H]2CN(Cc3cccs3)C[C@H]2CN1CCN1CCCC1	-16.55
Cl.NCCc1cc(N2CCOCC2)nc(NC2CC2)n1	-1.001
CCCn1cc(-c2cc(-c3c[nH]cn3)c(C#N)c(N)n2)c(C)n1	15.71
NC(=O)CN1CCC(c2csc(Nc3cnccn3)n2)CC1	-13.81
Fc1cccc(Cl)c1CNCCCOc1ccccn1	-11.57
Cc1cc(C(F)(F)F)n2nc(C3CCCN3C3CCSCC3)cc2n1.O=C(O)CC(O)(CC(=O)O)C(=O)O (configuration not stated)	-13.15
Cc1ccc(CN2CCn3c(CN(C)C(C)C)cnc3C2)s1.O=C(O)C(F)(F)F.O=C(O)C(F)(F)F	-14.26
CC(C)Cn1cncc1CNC(=O)c1cccc(CC2CCNCC2)c1	-17.32
